HEK293 cAMP cs: qHTS Assay for Agonists of the Thyroid Stimulating Hormone Receptor: Activators of Intracellular cAMP Concentrations in Parental HEK 293; parental HEK293 CNG cAMP sensor, membrane potential fluorescence; Potency, µM (doses to about 57.1 µM), without a hit: at the highest dose activation, most hits filed as activators; 2.5% of 73,000 active; AID 938, 2007; further: % of control where 0% means no effect; nearly all actives have a fitted effect of over 55% in size
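Parental HEK 293 cells stably expressing a cAMP-gated CNG channel were loaded with membrane potential dye containing 100 uM RO 20-1724 for 60 min. Compound added for 30 min; depolarization read as fluorescence intensity at 590 nm.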
CRE Fsk mod: Cell signaling CRE-BLA (Fsk stim); CHO CRE-bla reporter (cAMP response element driving beta-lactamase), forskolin EC10, beta-lactamase ratio; Potency, µM (highest dose often 38.2 µM), for inactives: top-dose activity change, negative = inhibition, most hits filed as activators; 2.5% of 71,000 active; AID 662, 2007; active means well fitted activation curve with a large enough effect in the signal ratio, with a control signal flat, not every such curve was filed as active; inconclusive means small, poorly fitted or top-dose-only effect, or effect the other way, or a change in a side signal; the % refers to the signal ratio; further: % of control where 0% means no effect
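AC50 values, positive or negative, reflect shifts in EC10 NKH 477-induced CRE-bla reporter activity in CHO cells. Incubation lasted 3 h at 37 °C before CCF4 substrate (2 h, room temperature) and ratiometric 460/530 nm reading.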
Tau fil binding: qHTS Assay for Tau Filament Binding. AID 596, 2007. recombinant tau filaments, thioflavin S fluorescence, 15 h; filaments grown with octadecylsulfate alongside compound. 2% of 71,000 active. Potency, µM (doses to about 57.1 µM), inactives show at the top dose activity change, negative = inhibition. Microtubule-associated protein tau (Homo sapiens), P10636;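 further: on the % scale 0 is the no-effect control and ±100 the full control effect; actives lower thioflavin S fluorescence by blocking filaments or displacing dye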
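Tau 2 uM in ThS buffer dispensed; compound added; 60 uM ODS added (finals 1 uM tau, 30 uM ODS); 15 h 37 C; fluor ex450/em510.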
ERK AVP inh: qHTS Assay for Inhibitors of the ERK Signaling Pathway using a Homogeneous Screening Assay. HEK293-V1b, vasopressin-stimulated pERK AlphaScreen. Potency, µM (top dose mostly 57.5 µM), inactives show top-dose activity, negative = inhibition, most hits filed as inhibitors. 0.99% of 72,000 active; further: on the % scale 0 is the no-effect control and ±100 the full control effect; nearly all actives have a fitted effect of over 55% in size
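qHTS, compounds titrated on V1b-expressing HEK293 cells. Preincubation 30 min at 37C, vasopressin 25 nM for 5 min, lysis 10 min, bead incubation 5 hr at room temperature.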
TSHR agonist: qHTS Assay for Agonists of the Thyroid Stimulating Hormone Receptor | Thyrotropin receptor (Homo sapiens), P16473 | HEK293-CNG-TSHR cells (CNG channel as cAMP sensor), membrane potential dye, cAMP | Potency, µM (top dose mostly 57.1 µM), without a hit: top-dose activation, most hits filed as activators | 0.48% of 73,000 active; active means well fitted activation curve with a large enough effect in the main read-out, with a control signal flat, not every such curve was filed as active; inconclusive means small, poorly fitted or top-dose-only effect, or a change in a side signal; inactive means no such curve, though single readings can be large or run the other way; % of control where 0% means no effect;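 further: the control signal comes from parental cells without the receptor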
Target sequence (P16473 whole entry, looked up): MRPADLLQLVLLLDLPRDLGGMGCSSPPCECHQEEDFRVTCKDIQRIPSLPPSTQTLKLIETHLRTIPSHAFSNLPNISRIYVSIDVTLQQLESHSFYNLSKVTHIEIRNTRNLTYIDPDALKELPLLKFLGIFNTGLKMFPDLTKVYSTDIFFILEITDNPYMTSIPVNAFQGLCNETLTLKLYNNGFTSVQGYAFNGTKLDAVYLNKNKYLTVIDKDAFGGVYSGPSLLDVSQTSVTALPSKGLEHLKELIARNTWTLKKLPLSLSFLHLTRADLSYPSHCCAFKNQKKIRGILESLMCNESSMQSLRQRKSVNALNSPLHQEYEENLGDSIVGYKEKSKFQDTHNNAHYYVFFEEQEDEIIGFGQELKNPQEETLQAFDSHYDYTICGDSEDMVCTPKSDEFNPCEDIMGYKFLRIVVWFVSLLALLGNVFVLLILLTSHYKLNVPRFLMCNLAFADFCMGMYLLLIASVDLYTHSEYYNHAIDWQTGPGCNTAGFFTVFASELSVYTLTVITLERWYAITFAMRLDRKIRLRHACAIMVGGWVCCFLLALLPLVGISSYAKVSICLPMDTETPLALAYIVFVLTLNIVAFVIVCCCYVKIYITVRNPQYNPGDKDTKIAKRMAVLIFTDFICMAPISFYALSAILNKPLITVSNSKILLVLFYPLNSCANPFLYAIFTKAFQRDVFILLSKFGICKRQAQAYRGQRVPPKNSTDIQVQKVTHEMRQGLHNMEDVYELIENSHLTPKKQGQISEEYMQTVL
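cAMP rise detected as CNG-channel membrane depolarization by fluorescent dye (emission 590 nm), 30 min after compound, following 60 min dye loading containing 100 uM RO 20-1724 at room temperature. Cells: TSHR/CNG HEK 293, with parental CNG HEK 293 as control.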
Numbers without * were called inactive; i = inactive; ? = inconclusive; . = no result shown; ! = not active in a repeat; [ ] = dose if it differs, or a comment. Most compounds without a hit are left out; they make up all but 7.6% or so of the library. Unless noted, the call rests on the fitted dose curve; in most records, active means well fitted curve in the direction sought with a large enough effect; inconclusive means small, poorly fitted or top-dose-only effect, or another doubt; inactive means no such curve, though single readings can be large; an effect the other way counts as inactive or inconclusive. Potency means the concentration at half of the fitted maximal effect.

SMILES	HEK293 cAMP cs	CRE Fsk mod	Tau fil binding	ERK AVP inh	TSHR agonist
Cc1cc(-c2nnc(-c3ccccc3)c(-c3ccccc3)n2)c(C)o1	8.5%	-20.2%	15.8µM*	9.6%	0.1%[11.4 µM]
O=C(/C=C\C=C/c1ccc2c(c1)OCO2)N1CCCCC1	?	-7.5%[17.1 µM]	4.0%[25.6 µM]	-8.5%[25.7 µM]	?
CCC(C)NC(=O)c1cn(C)c(=O)c2cc(OC)c(OC)cc12 (stereo not given)	-3.9%	3.16µM*	1.7%	-9.4%	-5.0%[11.4 µM]
CC(=O)OC[C@@H]1O[C@@H](Oc2cc(OC(C)=O)c3c(=O)cc(-c4ccc(OC(C)=O)c(OC(C)=O)c4)oc3c2)[C@H](OC(C)=O)[C@H](OC(C)=O)[C@@H]1OC(C)=O	-15.5%	17.6%	?	.	-2.8%
c1cc2c(cc1-c1cnc3n1CCC3)OCCO2	20µM*	?	-0.7%	15.8µM*	?
COc1ccc(C(=O)CSc2nnc(-c3cc4ccccc4cc3O)n2Cc2ccco2)cc1	?	?	19.5%	-28.2%	?
O=C(c1cc2ccccc2oc1=O)N1CCN(c2ccc(N3CCOCC3)nn2)CC1	3.7%	-0.3%	-11.6%	-7.1%	-5.2%
COc1ccc(OC)c(-c2cc(C(=O)Nc3c(C)nn(Cc4ccccc4C)c3C)no2)c1	7.8%	3.16µM*	60.6%	25.4%	4.5%
c1ccc(Nc2nc(-c3ccoc3)nc3ccccc23)cc1	?	?	12.6µM*	-27.8%	?
O=C(Nc1ccccc1)c1cc([N+](=O)[O-])ccc1Cl	-31.2%	?	?	?	?
c1ccc(C[n+]2cccc(-c3cc4ccccc4[nH]3)c2)cc1	-1.6%[11.4 µM]	-5.7%[7.6 µM]	0.316µM*	-17.3%[11.5 µM]	3.9%[11.4 µM]
Cn1cccc1Cc1nnc(SCC(=O)Nc2ccc3c(c2)OCCO3)n1CCc1ccccc1	3.0%	-20.8%	27.3%	?	7.4%
CC(C)[C@@H](CC(=O)N[C@@H]1CCCC[C@H]1C(=O)N[C@H](CC(=O)N[C@@H](CCC(=O)O)CC(=O)O)Cc1ccccc1)NC(=O)C[C@H](Cc1ccccc1)NC(=O)[C@@H]1CCCC[C@H]1N	-1.0%	-16.3%	6.5%	.	2.3%
CNc1ccnc(-c2cccc(NS(C)(=O)=O)c2)n1	18.9%	?	2.4%	9.9%	2.3%
Cc1noc(C)c1-c1nccc(NCc2cccnc2)n1	13.9%	?	6.9%	2.1%	-0.6%
CN(C)c1ncc2nc(CCc3ccccc3)c(=O)n(CCc3ccccc3)c2n1	?	3.98µM*	-2.3%	55.7%	?
c1ccc2c(NC3CC3)nc(-c3ccoc3)nc2c1	18.2%	?	?	-28.8%	27.4%
COC(=O)[C@@]1(Cc2ccc(OC)cc2)[C@H]2c3cc(C(=O)N4CCCC4)n(Cc4cc(F)c(F)c(F)c4)c3C[C@H]2CN1C(=O)c1ccccc1	?	-3.6%	6.7%	6.3%	?
CCn1c(N2CCN(CC(=O)c3c(C)n(C)c4ccccc34)CC2)nc2c1c(=O)[nH]c(=O)n2C	-1.4%	10µM*	124.6%	-13.6%	5.2%
CCOC(=O)c1[nH]cnc1C(=O)Nc1ccncc1	3.3%	?	-10.8%	?	-17.5%
C=Cc1c(C)c2cc3nc(cc4[nH]c(cc5nc(cc1[nH]2)C(C)=C5CCC(=O)O)c(CCC(=O)OC)c4C)[C@@]1(C)C3=CC=C(C(=O)OC)[C@H]1C(=O)OC (tested in a mixture with another compound)	-19.0%[25.6 µM]	?	1.58µM*	i	-6.9%[25.6 µM]
O=S(=O)(NCCCCCCc1ccccc1)c1cccc2c(Cl)cccc12	16.2%	?	?	34.7%	5.7%
Cc1ccc(CNC(=O)[C@H]2C[C@@H]2[C@H](NP(=O)(c2ccccc2)c2ccccc2)c2ccccc2)c(F)c1F	18.4%	-0.2%	61.5%	0.5%	9.7%
COc1ccccc1OCc1nnc(SCC(=O)c2cc(Cl)ccc2OC)o1	?	-0.2%	136.5%	31.6µM*	?
OCC1OC(c2ccccc2)C=CC1Oc1ccc(C2CCCC2)cc1 (stereo not given)	-2.1%[11.4 µM]	.	.	13.9%[11.5 µM]	-0.5%[11.4 µM]
SMILES	HEK293 cAMP cs	CRE Fsk mod	Tau fil binding	ERK AVP inh	TSHR agonist
O=C(NC1CCCCC1)c1cc2nc3c(c(C(F)(F)F)n2n1)CCCC3	?	12.6µM*	-25.1%	-4.4%	?
N#Cc1cccc(-c2nccc(NCc3cccnc3)n2)c1	8.7%	?	-8.1%	15.8µM*	4.5%
CCOn1c(=O)c(=O)n(OCc2ccccc2)c2ccccc21	4.0%[11.4 µM]	?	-4.6%[11.4 µM]	-23.0%	3.16µM*
CC(C)C(=O)NC(=O)C1CCCN1C(=O)/C=C/c1ccccc1 (stereo not given)	6.2%[11.4 µM]	.	.	4.4%[11.5 µM]	-2.1%[11.4 µM]
CC(=O)O[C@]1(C(C)=O)CC[C@@H]2[C@@H]3C=C(Cl)C4=CC(=O)[C@H]5C[C@@H]5[C@]4(C)[C@H]3CC[C@]21C	11.1%[25.6 µM]	-0.6%[17.1 µM]	-13.9%[25.6 µM]	7.4%[25.7 µM]	3.1%[25.6 µM]
COC(=O)c1c(NC(=O)c2ccco2)sc(C(=O)Nc2ccc(F)cc2)c1C	25.1µM*	3.2%	3.0%	-7.0%	?
O=c1c(-c2ccc(F)cc2)nc2cnc(N3CCOCC3)nc2n1CCc1ccccc1	12.7%[2.29 µM]	?	-6.1%	9.2%	11.4%
COc1ccc(Oc2ncc3nc(-c4ccccc4)c(=O)n(C[C@H]4CCCO4)c3n2)cc1	13.5%	24.3%	-20.0%	?	14.4%
C/C(CCN1CCCc2nc(C)c(C)cc21)=N\O[C@@H](C)CN1CCCc2nc(C)c(C)cc21	0.4%[11.4 µM]	.	.	27.3%[11.5 µM]	-2.9%[11.4 µM]
CN(C)Cc1ccccc1-c1nc(N2CCOCC2)c2ccccc2n1	7.94µM*	?	-7.5%	13.9%	?
OCCSc1nc(-c2cccnc2)nc2ccccc12	4.3%	6.31µM*	-6.5%	?	5.7%
O=c1n(-c2ccccc2)c(=O)n2n1CC[C@H]1/C(=N\OCc3ccccc3)[C@H]3O[C@@H]3[C@@H](O)[C@@H]12	1.6%[11.4 µM]	.	.	5.2%[11.5 µM]	-4.8%[11.4 µM]
O=C(c1ccc(N2CN(C(=O)c3ccco3)c3nc4ccccc4nc32)cc1)N1CCOCC1	-3.0%	?	22.4%	16.3%	1.26µM*
CCCNC(=O)OC[C@@H]1O[C@H](CCO/N=C(\C)CCC(=O)OC[C@@H]2O[C@H](c3ccccc3)C=C[C@@H]2Oc2ccc(OC)cc2)C=C[C@@H]1Oc1ccc(OC)cc1	-6.5%[11.4 µM]	.	.	-12.6%[11.5 µM]	-0.9%[11.4 µM]
CC(=O)O[C@H]1C2=C(C(=O)[C@H]3O[C@@H]31)[C@@H]1[C@@H]3[C@@H](C)OC=C4[C@H](O)[C@H]5O[C@@H]5C(=O)[C@]43C2O[C@H]1C	6.3%[11.4 µM]	.	.	9.7%[11.5 µM]	10.7%[11.4 µM]
CC(=O)NCCNc1nc(-c2ccc(N(C)C)cc2)nc2ccccc12	-56.5%	?	i	-23.5%	?
Clc1nc(NCCc2ccccc2)c2ncn(-c3ccccc3)c2n1	?	16.1%[7.6 µM]	24.0%[11.4 µM]	.	?
CCOC(=O)c1nc(S(C)(=O)=O)ncc1Cl	-11.2%	?	3.4%	63.2%	6.1%
COc1ccc(N2CCN(c3nc(NC(C)(C)C)nc(N4CCCCC4)n3)CC2)cc1	2.5%	-1.6%	10µM*	?	-1.7%
N#Cc1c(N2CCN(C(=O)c3ccco3)CC2)nc(-c2ccccc2)c2c1CCCC2	15.8µM*	?	128.8%	-28.4%	?
CCn1cc(C(=O)OCC(=O)OC2CC(C)CCC2C(C)C)c(=O)c2ccc(C)nc21 (stereo not given)	?	?	94.0%	25.1µM*	?

Screens: PubChem, National Center for Advancing Translational Sciences (NCATS)
